For 23 compounds, activation, Potency and activity change, negative = inhibition results are on record in PubChem BioAssay (NCATS).

Records with an inconclusive call do not appear. Values without a mark were called inactive. The source made the active and inactive calls. Calls follow the shape of the dose curve; as a rule, active = well fitted curve in the direction sought with a large enough effect; inconclusive = small, poorly fitted or top-dose-only effect, or another doubt; inactive = no such curve, though single readings can be large; an effect the other way counts as inactive or inconclusive.

The target of assay [1] is Cellular tumor antigen p53 (Homo sapiens) (UniProt P04637). The experiment in a line: Primary qHTS for small molecule compounds that upregulate eGFP-tagged delta133p53alpha (in N-terminal) cells. (AID 2060322). Also: nearly all actives have a fitted effect of over 75% in size. Also: potency is read from the fitted curve at half-maximal effect.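 As to activation: series mostly up to about 56 µM; 0% = DMSO vehicle and 100% = reference activator.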 The conditions noted are these: NCI-H358 eGFP-delta133p53alpha fluorescence, 24 h; activation: active compounds read high. In outline:
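NCI-H358 cells pre-induced 24 h with 10 ng/ml doxycycline to express N-terminal eGFP-delta133p53alpha, then dosed 24 h at 37C without doxycycline; fixed, Hoechst-stained, GFP intensity by laser scanning cytometry, normalized to DMSO (0%) and 57.5 uM 5-azacytidine (100%).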
A general note: Quantitative high-throughput screening tests each substance at several concentrations.

In assay [2] the target is Aldehyde dehydrogenase, mitochondrial (Homo sapiens) (UniProt P05091). The experiment in a line: qHTS for Inhibitors of the Aldehyde Dehydrogenase Family (ALDH2) Primary screen (AID 2061308).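 Also: plate controls were vehicle for no effect and reference inhibitor for full effect; nearly all actives have a fitted effect of over 55% in size.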
Assay [3] concerns the target Retinaldehyde dehydrogenase 3 (Homo sapiens) (UniProt P47895). The experiment in a line: qHTS for Inhibitors of the Aldehyde Dehydrogenase Family (ALDH1A3) Primary screen (AID 2061315).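 Also: plate controls were DMSO vehicle for no effect and reference inhibitor for full effect.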

Chain of Cellular tumor antigen p53 (Homo sapiens) (P04637 whole entry, looked up): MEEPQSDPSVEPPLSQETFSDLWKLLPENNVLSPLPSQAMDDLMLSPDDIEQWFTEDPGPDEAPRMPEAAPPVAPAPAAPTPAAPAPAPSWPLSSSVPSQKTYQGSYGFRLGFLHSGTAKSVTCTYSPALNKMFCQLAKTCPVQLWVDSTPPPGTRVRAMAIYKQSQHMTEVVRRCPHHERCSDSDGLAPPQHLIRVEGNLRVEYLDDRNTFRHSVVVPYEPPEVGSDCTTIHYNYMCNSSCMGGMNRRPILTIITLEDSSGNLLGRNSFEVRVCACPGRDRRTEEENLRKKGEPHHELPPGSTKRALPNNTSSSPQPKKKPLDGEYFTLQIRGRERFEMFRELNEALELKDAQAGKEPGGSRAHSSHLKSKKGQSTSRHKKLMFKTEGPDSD

Turning to `C=C1C2(C)CC3C4(C)C=CC(=O)OC(C)(C)C4CCC3(C)C1(C(=O)OC)C(=O)C(C)(O)C2=O` (centres undefined), in assay [1], the activation was -21.4%. Moreover, the Potency entry in assay [2] and in assay [3] was “inactive” throughout.
With `O=C(CCc1ccccc1)N1CCC(O)(Cn2cnc3cc(Cl)ccc3c2=O)CC1`, the activation in assay [1] is -13.7%. In addition, the Potency entry in assay [2] and in assay [3] was “inactive” each time.
For `Cc1ccc2c(c1)C=Cc1cc(C)ccc1C2c1cn(Cc2ccc(C(=O)Nc3nn[nH]n3)o2)c(=O)[nH]c1=S`, the activation in assay [1] is -8.33%. Moreover, the Potency result in assay [2] and in assay [3] was “inactive” in each case.
For the compound `C=C[C@@]1(C)CC(=O)C2[C@](C)(O1)[C@@H](OC(C)=O)[C@@H](O)[C@H]1C(C)(C)CCC[C@]21C` (some centres undefined), the activation in assay [1] is -4.33%. Moreover, the Potency result in assay [2] and in assay [3] was “inactive” in each case.
Turning to `Nc1nc2c(c(=O)[nH]1)C[C@@H](CCc1ccc(C(=O)N[C@@H](CCC(=O)O)C(=O)O)cc1)CN2`, the activation in assay [1] was 8.33%. The Potency result in assay [2] and in assay [3] was “inactive” in each case.
In the case of `COc1ccc(S(=O)(=O)Nc2cc(Cl)cc(Cl)c2OC)cc1N1CCNCC1`, the activation in assay [1] was 8.04%. Also, the Potency entry in assay [2] and in assay [3] was “inactive” in each case.
With `COc1cc(NC(=O)c2cccc(-n3cc(NC(=O)Nc4cccc(C)c4)cn3)c2)cc(OC)c1OC`, in assay [1], the Potency is 23.9 µM (active). In addition, the Potency entry in assay [2] and in assay [3] was “inactive” in each case.
In the case of `O=C(Nc1cc(C(F)(F)F)ccc1N1CCCCC1)c1ccncc1`, the activation in assay [1] is -17.9%. The Potency entry in assay [2] and in assay [3] was “inactive” in each case.
`CCCn1cc2c(nc(NC(=O)Nc3ccc(OC)cc3)n3nc(-c4ccco4)nc23)n1`: the activation in assay [1] was 9.07%. Besides, the Potency entry in assay [2] and in assay [3] was “inactive” each time.
With `CCC1OC(=O)C(C)CC(C)C(=O)/C(C)=C/C(C)C(=O)/C=C/C1(C)O` (centres undefined), the activation in assay [1] was 3.05%. For the same compound, the Potency result in assay [2] and in assay [3] was “inactive” each time.
As for `COC12CC3C(C(C)C1=CC(=O)O2)C(O)C(OC(C)=O)C1C(C)(C)C(OC(C)=O)CCC31C` (centres undefined), in assay [1], the activation was -3.05%. Besides, the Potency result in assay [2] and in assay [3] was “inactive” each time.
Regarding `CC(=O)OC[C@]12[C@H](OC(C)=O)C(=O)[C@@H]3[C@@H](OC(C)=O)[C@@]14O[C@@]3(C)COC(=O)c1cccnc1[C@@H](C)[C@H](C)C(=O)O[C@@H]([C@H](O)[C@@H]2OC(C)=O)[C@]4(C)O`, the activation in assay [1] is 6.25%. The Potency entry in assay [2] and in assay [3] was “inactive” each time.
Consider `CC(=O)O[C@H]1[C@@]2(O)C[C@H](C)[C@H](OC(=O)c3ccccc3)[C@@H]2[C@@H](OC(=O)CO)[C@]2(OC(C)=O)C[C@H]3C(=O)C(C)(C)C[C@@H]3[C@@]1(C)[C@H]2OC(C)=O`, for which the activation in assay [1] is -6.25%. The Potency result in assay [2] and in assay [3] was “inactive” throughout.
As for `COc1cc2c(cc1OC)N1C(=O)C[C@@]34C=CC[N@+]5([O-])CC[C@H]2[C@H](CC3)[C@@]145`, the activation in assay [1] was 5.36%. Besides, the Potency entry in assay [2] and in assay [3] was “inactive” in each case.
As to `C/C1=C\C[C@]2(C)C(=O)C(O)=C([C@H](C)CO)[C@H]2C/C=C(\C)[C@@H](O)CC/C(C)=C/CC1`, in assay [1], the activation is -6.11%. Further, the Potency result in assay [2] and in assay [3] was “inactive” each time.
In the case of `COc1cc(O)c(C(=O)CCc2ccc(O)cc2)c(O[C@@H]2O[C@H](CO)[C@@H](O)[C@H](O)[C@H]2O)c1`, the Potency in assay [1] is 7.38 µM (active). The Potency entry in assay [2] and in assay [3] was “inactive” each time.
On to `CCC(CCO[C@@H]1O[C@H](CO[C@H]2OC[C@](O)(CO)[C@H]2O)[C@@H](O)[C@H](O)[C@H]1O)C(C)(C)O` (some centres undefined), for which the activation in assay [1] was -6.87%. In addition, the Potency result in assay [2] and in assay [3] was “inactive” in each case.
`O=S(=O)(NCc1ccccn1)c1ccc(Br)c2ccccc12`: in assay [1], the activation is 0.333%. Also, the Potency result in assay [2] and in assay [3] was “inactive” in each case.
As to `CC1OC(OC2C(CO)OC(OCC3OC(OC(=O)C45CCC(C)(C)CC4C4=CCC6C7(C)CCC(OC8OC(CO)C(O)C(OC9OC(CO)C(O)C(O)C9O)C8O)C(C)(C)C7CCC6(C)C4(C)CC5)C(O)C(O)C3O)C(O)C2O)C(O)C(O)C1OC1OC(CO)C(O)C(O)C1O` (centres undefined), in assay [1], the activation is -2.29%. For the same compound, the activity change, negative = inhibition in assay [2] was -2.7% [at 11.2 µM]; in assay [3], 7.19% [at 11.2 µM].
With `CC(=O)/C=C/C1(O)C(C)=CC(=O)CC1(C)C` (centres undefined), the activation in assay [1] is 14.3%. Moreover, the Potency result in assay [2] and in assay [3] was “inactive” in each case.
Regarding `O=C(/C=C/c1ccc(O)cc1)OC1[C@H](O)CC(O)(C(=O)O)C[C@H]1O` (some centres undefined), the activation in assay [1] was -0.763%. Further, the Potency result in assay [2] and in assay [3] was “inactive” each time.
On to `CC(=O)O[C@H]1CC(C)(C)CC2[C@@]13[C@H](O)C[C@]1(C)[C@@]2(CCC2[C@@]4(C)CC[C@H](O[C@@H]5OC[C@H](O[C@@H]6O[C@H](CO)[C@@H](O)[C@H](O)[C@H]6O[C@@H]6OC[C@@H](O)[C@H](O)[C@H]6O)[C@H](O)[C@H]5O[C@@H]5O[C@H](CO)[C@@H](O)[C@H](O)[C@H]5O)C(C)(C)C4CC[C@]21C)O[C@@H]3O` (some centres undefined), for which, in assay [1], the activation is -7.63%. Besides, the Potency result in assay [2] and in assay [3] was “inactive” each time.
Consider `C[C@@H]1O[C@@H](O[C@H]2[C@H](OC(=O)[C@]34CCC(C)(C)C[C@H]3C3=CCC5[C@@]6(C)CC[C@H](O[C@@H]7O[C@H](C(=O)O)[C@@H](O)[C@H](O)[C@H]7O[C@@H]7O[C@H](CO)[C@H](O)[C@H](O)[C@H]7O)[C@@](C)(C=O)C6CC[C@@]5(C)[C@]3(C)C[C@H]4O)O[C@H](C)[C@H](O[C@@H]3O[C@H](C)[C@H](O)[C@H](O)[C@H]3O)[C@@H]2O)[C@H](O)[C@H](O)[C@H]1O[C@@H]1OC[C@@H](O)[C@H](O[C@@H]2O[C@H](CO)[C@@H](O)[C@H](O)[C@H]2O)[C@H]1O` (some centres undefined), for which the activation in assay [1] was -6.87%. Moreover, the activity change, negative = inhibition in assay [2] is -7.78% [at 11.2 µM]; in assay [3] it was -11.5% [at 11.2 µM].
